# Screening data: PubChem BioAssay, several laboratories
# Sampled rows, rich in hits. Any-hit rate of the full collection: about 28%.
# CYP2C19 inh = human CYP2C19 inhibition; CYP2C19 Supersomes, luciferin-H EGE luminescence, 30 min; AID 778; inhibition, % at 5 µM; 21% of 96,000 active; P33261;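 active = CYP2C19 inhibition above a set limit at 5 µM in the primary screen, cut at about 50% in these data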;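 also: plate controls were negative control wells for no effect and 2.5 mM tranylcypromine positive control for full effect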
# Target sequence (P33261 whole entry, looked up): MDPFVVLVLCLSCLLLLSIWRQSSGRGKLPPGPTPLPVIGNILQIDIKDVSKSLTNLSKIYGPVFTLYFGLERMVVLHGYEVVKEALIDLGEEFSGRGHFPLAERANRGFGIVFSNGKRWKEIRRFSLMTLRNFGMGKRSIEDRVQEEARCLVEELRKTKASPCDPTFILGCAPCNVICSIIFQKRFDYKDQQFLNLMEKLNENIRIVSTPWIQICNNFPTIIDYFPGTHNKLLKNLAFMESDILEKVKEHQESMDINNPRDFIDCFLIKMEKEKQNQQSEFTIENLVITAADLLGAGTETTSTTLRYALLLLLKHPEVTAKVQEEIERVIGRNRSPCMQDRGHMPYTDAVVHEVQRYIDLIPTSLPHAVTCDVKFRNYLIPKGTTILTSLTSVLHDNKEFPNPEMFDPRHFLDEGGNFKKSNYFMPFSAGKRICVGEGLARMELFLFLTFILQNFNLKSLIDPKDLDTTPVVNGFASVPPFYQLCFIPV
# CYP2C9 inhib = blocks human cytochrome P450 2C9; P11712; CYP2C9 Supersomes, luciferin-H conversion, luminescence; inhibition, % at 5 µM; 20% of 96,000 active;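 active = blocking of liver enzyme CYP2C9 beyond about 50% at 5 µM, limit read from the data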
# PLK1 PBD inh = Plk1 (human) PBD binding inhibition; inhibition, %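 (tested at about 20 µM)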; AID 693; Plk1 PBD phosphopeptide binding, fluorescence polarization; 0.13% of 97,000 active; P53350; in the data active = inhibition above about 34%, passing the limit was not always enough
# PLK1 kinase inh = blocks human PLK1 kinase activity; P53350; recombinant PLK1 kinase, TR-FRET peptide phosphorylation; inhibition, % at 10 µM; 0.53% of 97,000 active;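 active = inhibition of 50% or more in the single-concentration screen; inactive = inhibition below 50%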;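 also: 0% = DMSO max control and 100% = H-89 dihydrochloride min control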
# CYP2C19 activ = increases human CYP2C19 enzyme activity; P33261; recombinant CYP2C19, luciferin-H EGE luminescence; stronger effect = higher value; 0 = fully inhibited enzyme, 1 = untreated enzyme; activation factor at 5 µM; 96,000 tested, under 10 active;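 active = activation factor of at least 2 at 5 µM in the primary screen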;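 also: 0 = wells with 2.5 mM tranylcypromine and 1 = vehicle-only wells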
# CYP2C9 activ = increases human cytochrome P450 2C9 activity; P11712; recombinant CYP2C9, luciferin-H conversion, luminescence; stronger effect = higher value; factor 1 = untreated enzyme, 0 = blocked; activation factor at 5 µM; 1.4% of 96,000 active; AID 1024;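 active = activation factor of 2 or more for CYP2C9 at a 5 µM dose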;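 also: 0 = sulfaphenazole-blocked wells and 1 = vehicle-only wells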
# Numbers without * were called inactive; . = no result given.
SMILES,CYP2C19 inh,CYP2C9 inhib,PLK1 PBD inh,PLK1 kinase inh,CYP2C19 activ,CYP2C9 activ
CCCS(=O)(=O)N1CCCC(c2nc(-c3ccc(OC)cc3)no2)C1 (stereo not given),34,82*,11,-15,0.7,0.2
COc1ccc2[nH]c(C(=O)O)c(CCNC(C)=O)c2c1,-5,31,-17,8,1,0.7
COc1cc(Cn2c(=O)oc3ccc(C)cc32)ccc1OC(C)C,.,.,3,-7,.,.
OC(CN1c2ccccc2Sc2ccccc21)Cn1nnc2ccccc21 (stereo not given),100*,100*,-17,0,0,0
Cc1ccc(S(=O)(=O)CCc2nnc(NC(=O)c3cnccn3)s2)cc1,-13,51*,7,-6,1.1,0.5
O=C1CN(C(=O)c2ccc(Br)o2)C(c2ccccc2)c2cc(Cl)ccc2N1 (stereo not given),86*,100*,-35,-16,0.1,0
COc1ccccc1N1CCN(C(=O)c2ccc(S(=O)(=O)N3CCCC3)cc2)CC1,15,34,3,-11,0.8,0.7
CCC1CCCCN1C(=O)Cn1c(C(=O)OC)cc2sc(Cl)cc21 (stereo not given),31,7,-18,-8,0.7,0.9
COc1cc2c(cc1OC)CN(Cc1cc(=O)n3cc(C)ccc3n1)CC2,5,28,.,.,1,0.7
CC(C)(C)NC(=O)CN(Cc1cccnc1)C(=O)c1csnn1,28,10,3,-5,0.7,0.9
COc1ccc([N+](=O)[O-])cc1NC(=S)Nc1ccccc1,50*,42,-30,-13,0.5,0.6
COc1cc(OC)cc(-c2cc3nc4c(c(N5CCN(c6ncccn6)CC5)n3n2)CCCC4)c1,95*,94*,6,-16,0,0.1
CN(C)c1ccc(C(=S)N2CCOCC2)cc1Br,30,-142,-21,-11,0.7,2.4*
c1cc2nnnn2nc1N1CCCCC1,-14,2,12,-16,1.1,1
CN(C)c1ccc(NC(=O)c2cccc(N3C(=O)C4C5C=CC(C5)C4C3=O)c2)cc1 (stereo not given),.,.,-5,2,.,.
CCOc1ccc2[nH]c(=O)c(CN(Cc3cccs3)Cc3nnnn3C(C)(C)C)cc2c1,4,2,5,4,1,1
COC(=O)c1[nH]c2ccc(C)cc2c1NC(=O)CN1CCc2cc(OC)c(OC)cc2C1,67*,81*,-4,-15,0.3,0.2
O=C(O)COc1ccc2nsnc2c1Cl,-1,-13,12,-4,1,1.1
CCCCCCN=CC1=C(O)CC(C)(C)CC1=O,21,18,-4,-7,0.8,0.8
O=C(O)CCCCCCCCCC(=O)c1cccs1,-6,-11,38,-13,1.1,1.1
CSc1nc(NC(C)=O)nc(C)c1Cl,-4,4,-7,-13,1,1
CCCNC(=O)c1cc(S(=O)(=O)N2CCc3ccccc32)ccc1F,.,.,15,-10,.,.
CC1CCCC(NC(=O)COC(=O)c2ccc(N(C)C)cc2)C1C (stereo not given),83*,54*,0,-6,0.2,0.5
Cc1onc(-c2ccccc2Cl)c1C(=O)N(Cc1nc(-c2ccccc2)no1)C1CCCCC1,95*,86*,-1,-5,0,0.1
O=c1oc2cc(OCc3nn[nH]n3)ccc2c2c1CCCC2,95*,96*,-6,-6,0.1,0
SMILES,CYP2C19 inh,CYP2C9 inhib,PLK1 PBD inh,PLK1 kinase inh,CYP2C19 activ,CYP2C9 activ
CCCn1cc(SCC(=O)NCC2CCCO2)c2ccccc21 (stereo not given),39,-52,11,-18,0.6,1.5
Cc1cc(C)nc(NCC(O)COc2ccccc2C)n1 (stereo not given),87*,9,4,-20,0.1,0.9
COc1cc(C2Nc3ccccc3C(=O)N2c2ccccc2)ccc1O (stereo not given),38,75*,-3,-8,0.6,0.3
N#CCSc1nc2ccccc2c(=O)n1CCC(=O)NC1CCCCC1,97*,-25,-20,-11,0,1.2
O=C1/C(=C/c2cccnc2)Oc2cc(OS(=O)(=O)c3ccc(Cl)cc3)ccc21,26,50*,-10,-14,0.7,0.5
CCC1CCCCN1C(=O)Cn1c(=O)oc2ccccc21 (stereo not given),83*,12,-7,-8,0.2,0.9
Cc1ccc(CN2C(=O)CCC2C(=O)NCCCN2CCCC(C)C2)cc1 (stereo not given),-3,0,-5,-11,1,1
c1ccc2c(c1)oc1c(NCCCn3ccnc3)ncnc12,80*,92*,8,-9,0.2,0.1
c1ccc(-c2csc(N3CCN(c4ccccn4)CC3)n2)cc1,20,-10,-13,-9,0.8,1.1
Cc1cc(C)cc(-c2nc(-c3ccncc3)no2)c1,83*,30,-15,-5,0.2,0.7
O=C(c1cc2ccccc2o1)N1CCCCCC1,.,.,-8,-6,.,.
CCn1c(=O)c(C(=O)NCc2ccc(OC)cc2)c(O)c2ccccc21,36,68*,-4,-9,0.6,0.3
COc1ccccc1C(=O)N1CCN(c2ccccn2)CC1,32,27,-5,-3,0.7,0.7
Cc1ccc(Nc2ncnc3c2oc2ccccc23)cc1,53*,32,18,0,0.5,0.7
Cc1nnc(SCc2cnc(-c3ccccc3)o2)[nH]c1=O,-11,3,10,13,1.1,1
CCOC(=O)c1c(C)oc2cc3c(C(=O)OCC)c(C)oc3cc12,.,.,1,-10,.,.
O=P(OC1CCCCC1)(OC1CCCCC1)C(O)c1ccc(Cl)cc1Cl (stereo not given),13,20,22,-3,0.9,0.8
Cc1ccc2c(c1)N(CC(=O)OC(CC(C)C)C(=O)NC1CCCC1)C(=O)CO2 (stereo not given),69*,63*,.,.,0.3,0.4
Cc1nc2ccccc2c(=O)n1/N=C/c1ccncc1,76*,27,15,2,0.2,0.7
CCc1ccccc1NC(=S)N1CCC(C(=O)c2ccc(F)cc2)CC1,35,21,-3,-10,0.6,0.8
CC(=O)Nc1ccc(N2C(=O)CSC2c2ccc(F)cc2)cc1 (stereo not given),-17,-4,.,.,1.2,1
COc1ccc(NC(C)=O)c2nc(C)c(C)nc12,-2,22,22,-3,1,0.8
COc1ccc(/C=N/NC(=O)CCCOc2ccc(Cl)cc2Cl)cc1[N+](=O)[O-],86*,70*,-15,-8,0.1,0.3
O=C(NCc1cccs1)C1CCCN1C(=O)Nc1ccccc1 (stereo not given),14,10,-14,-2,0.9,0.9
